The text below walks through data of PubChem BioAssay AID504467 (National Center for Advancing Translational Sciences (NCATS), 2011).

In all, about 330,000 compounds went through this assay and about 7,700 (2.3%) were called active. About 26% were inconclusive and are not listed. The call rests on the fitted dose curve; in most records, active means well fitted inhibition curve with a large enough effect; inconclusive means small, poorly fitted or top-dose-only effect, or effect the other way; inactive means flat fitted curve, though single readings scatter. The entries come from a sample that favours actives as a whole. A call without a number means that no potency is given here.
Potency means the concentration at half of the fitted maximal effect.

The assay can be described thus: qHTS screen for small molecules that inhibit ELG1-dependent DNA repair in human embryonic kidney (HEK293T) cells expressing luciferase-tagged ELG1. Further: nearly all actives have a fitted effect of over 55% in size. To be noted: HEK293T ELG1-luciferase reporter, luminescence, 16 h, DNA damage induced by 5-fluorouridine; series mostly up to 46.1 µM. An excerpt: NIH Molecular Libraries Probe Production Network [MLPCN] NIH Chemical Genomics Center [NCGC] MLPCN Grant: 1 R03 MH092164-01 Assay Provider: Kyungjae Myung, NHGRI, NIH Keywords: MLPCN, qHTS, NCGC, genotoxicity, cancer Assay Overview: Cancer cells divide rapidly compared to normal cells in the body. During cell division, cancer cells need to duplicate their genome by DNA replication. The failure of genome duplication leads to cancer cells' death. Therefore, inhibitors of DNA replication could specifically kill cancer cells. Based on this concept, many chemotherapeutic agents were developed and have been used to treat cancer patients. However, there are a limited number of agents available in the clinical setting, and some of those that do exist have low efficacy and severe side effects. Therefore, if we can find the compounds that effectively block DNA replication either by directly damaging DNA or by inhibiting other cellular mechanisms, the options for cancer treatment will be broadened. With this in mind, we developed a quantitative high-throughput ELG1-luciferase reporter gene assay. Small molecules that specifically block ELG1 function in response to DNA damage can be identified by monitoring the suppression of luciferase activity. Since ELG1 defines a pathway for repairing DNA damage, agents blocking ELG1 function can be used to sensitize cancer cells to chemotherapeutic agents whose mechanism of action involves the induction of DNA damage.
Assay Protocol Summary: For genotoxicity screening, 2,000 cells in 4 uL/well were dispensed into white, solid-bottom 1536-well plates using a solenoid-based dispenser. Following transfer of 1 uL 5-Fluorouridine and 23 nL compound or DMSO vehicle by a pin tool, the plates were incubated 16 hr at 37 °C and 5% CO2. 5 ul ONE-Glo (Promega) was then added to each plate and following a 30 min incubation at room temperature, luciferase activity was quantified on a ViewLux CCD-based plate reader.
In general terms: In qHTS, concentration-response curves come from the screen itself.
Regarding `N#CC(Cc1cc2ccccc2n1S(=O)(=O)c1ccccc1)OCc1ccccc1` (centres undefined), the Potency entry was “inactive”.
The entry for `COc1ccc2[nH]c(C(=O)N3CCN(C)CC3)c(C)c2c1` is “inactive”; for `Cc1nnc(N/N=C/C2CC=CCC2)[nH]c1=O` (centres undefined) it is “inactive”.
As for `COc1ccc(-c2cc(C(F)(F)F)nc(S(C)(=O)=O)n2)cc1OC`, the Potency was 20.6 µM (active).
The entry for `N#Cc1cc([N+](=O)[O-])ccc1NC(=O)COC(=O)c1cnccn1` is “inactive”; for `NC(=O)c1ccc(Nc2ccc3nonc3c2[N+](=O)[O-])cc1` it is “inactive”; for `CCn1c(/C=C/c2ccc([N+](=O)[O-])o2)nc2ccccc2c1=O` it is 16.4 µM (active).
The entry for `C=CC[C@@H](CC(=O)N[C@H](CO)Cc1ccccc1)C(=O)N[C@@H](COC(=O)[C@@H](CC=C)Cc1ccc(F)cc1)Cc1c[nH]c2ccccc12` is “inactive”.
Turning to `Cc1nn(Cc2ccc(Cl)c(Cl)c2)c(C)c1NC(=O)c1cc(C2CC2)on1`, the Potency was 16.4 µM (active).
As to `CC1CC(C)CN(C(=O)COC(=O)c2ccc3ncsc3c2)C1` (centres undefined), the Potency entry was “inactive”.
Consider `Cc1cccc(C(=O)N[C@H](C(=O)NCc2cccs2)C(C)C)c1`, for which the Potency result is “inactive”.
Regarding `COc1ccc(CCNC(=O)CCc2cn(C)c3ccccc23)c(OC)c1`, the Potency result was “inactive”.
On to `Cc1ccc(-n2c(SCC(=O)NCCC3=CCCCC3)nc3n[nH]c(C)c3c2=N)cc1Cl`, for which the Potency result is “inactive”.
The entry for `O=C(c1ccc2nc(N3CCOCC3)sc2c1)N1CCN(c2ccc(Cl)cc2)CC1` is “inactive”; for `COc1ccc(S(=O)(=O)N2CCCCC2)cc1NC(=O)COc1ccccc1` it is “inactive”; for `CCOc1ccc(-n2c(O)c(/C=N/Nc3nc(C)cc(C)n3)c3ccccc3c2=O)cc1` it is 14.6 µM (active).
Consider `Nc1nnnn1/N=C/c1cc([N+](=O)[O-])ccc1O`, for which the Potency result is “inactive”.
The figure for `CN1c2ccc(C=O)c3c(C=O)ccc(c23)N(C)C1(C)C` is 6.51 µM (active).
For the compound `CCOC(=O)c1sc(NC(=O)CSc2nc3c(c(=O)n2-c2ccccc2)SCC3)c(C(=O)OCC)c1C`, the Potency entry is “inactive”.
The entry for `Cn1c(CC(=O)NNC(=O)c2ccccc2F)nc2ccccc21` is “inactive”; for `O=C(COc1ccc([N+](=O)[O-])cc1Cl)Nc1ccc2[nH]c(=O)[nH]c2c1` it is “inactive”.
The entry for `CC(=O)NCC(=O)N1CCCC(C(=O)c2ccc3c4c(cccc24)CC3)C1` (centres undefined) is “inactive”; for `Cc1cnc(C(=O)N2CCCC(N3CCN(c4ccccc4F)CC3)C2)cn1` (centres undefined) it is “inactive”.
In the case of `Cc1cc(F)ccc1NC(=S)NCCc1ccccc1`, the Potency result was “inactive”.
Turning to `CC(=O)c1c(C)[nH]c(C(=O)N2CCN(S(=O)(=O)c3ccc(F)c(F)c3)CC2)c1C`, the Potency result was “inactive”.
For `COCC(C)n1c(SCC(=O)NC2CCCCC2C)nc2ccccc2c1=O` (centres undefined), the Potency entry is “inactive”.
For `Cc1csc(SCC(=O)N(c2ccccc2)C(C)C)n1`, the Potency entry was “inactive”.
The entry for `CC(CNC(=O)Cn1cnc2c(OCc3ccccc3)ncnc21)c1ccccc1` (centres undefined) is “inactive”.
Regarding `CC(=O)c1c(C)oc2ccc(NS(=O)(=O)c3ccc(C(=O)O)cc3)cc12`, the Potency result was “inactive”.
The entry for `Cc1ccc(C)c(OCC(=O)N2CCN(C(=O)c3ccco3)CC2)c1` is “inactive”; for `c1ccc(-c2nc(NCc3ccco3)c3ccccc3n2)cc1` it is “inactive”.
The figure for `COc1ccc(-n2c(SCC(=O)Nc3sc4c(c3C#N)CCCC4)nnc2-c2ccc(O)cc2)cc1` is 18.4 µM (active); for `CCOc1ccc(NC(=O)CCC(=O)N/N=C/c2ccc([N+](=O)[O-])s2)cc1` it is “inactive”; for `COC(=O)c1ccc2c(=O)n(CCN3CCOCC3)c(SCC(=O)Nc3cccc(OC)c3)nc2c1` it is “inactive”.
The entry for `CCCCC(C(=O)OCC(=O)c1ccc(OC)cc1)N1C(=O)c2ccccc2C1=O` (centres undefined) is “inactive”.
Take `O=C(Cn1ncc2c3ccccc3n(Cc3ccccc3)c2c1=O)NCCCN1CCOCC1`: the Potency entry was “inactive”.
The entry for `Cn1nnnc1SCC(=O)Nc1cccc(S(=O)(=O)N2CCCCC2)c1` is “inactive”; for `COC(=O)c1ccc(CN2CCCC(C(=O)Nc3cccc(-n4cnnn4)c3)C2)cc1` (centres undefined) it is 16.4 µM (active); for `Cc1[nH]c2ccccc2c1CCN(Cc1cccs1)C(=S)NC(C)(C)C` it is “inactive”.
The entry for `O=C(CNC(=O)C1COc2ccccc2O1)N/N=C/c1cc(Br)c(O)c(Br)c1` (centres undefined) is “inactive”; for `O=C(NCCCN1CCCCC1)C1CCCN(c2ncnc3c2nc2n3CCCCC2)C1` (centres undefined) it is “inactive”.
Turning to `O=C(CSc1nc2ccccc2c(=O)[nH]1)Nc1nc(-c2ccc(Br)cc2)cs1`, the Potency result is “inactive”.
In the case of `CC1CN(C(=O)c2ccc([N+](=O)[O-])s2)CC(C)O1` (centres undefined), the Potency entry is “inactive”.
For `COc1ccccc1Oc1nc(-c2cccnc2)nc2ccccc12`, the Potency result is “inactive”.
Turning to `CCC1(CC)NC(=O)N(CC(=O)OCC(=O)c2cc(C)c(C)cc2C)C1=O`, the Potency entry was “inactive”.
As to `COC(=O)c1ccc(C(=O)NC2CC(C)(C)Cc3c2cnn3-c2ccc(F)cc2)nc1` (centres undefined), the Potency result is “inactive”.
In the case of `COc1ccc2[nH]c3c(c2c1)CCN1C(=O)C(CC(=O)NCCc2ccccn2)C[C@H](C(=O)N2CCOCC2)[C@@]31C` (some centres undefined), the Potency entry was “inactive”.
The entry for `COc1cccc(CNC(=O)C2CCCN(S(=O)(=O)N3CC(C)CC(C)C3)C2)c1` (centres undefined) is “inactive”.
The entry for `CN=C(Nc1cccc(S(=O)(=O)N2CCOCC2)c1)c1ccccc1` is “inactive”; for `Cc1ccc(NC(=O)C2CCN(S(=O)(=O)c3ccc4c(c3)NC(=O)CO4)CC2)cc1C` it is “inactive”; for `O=C(Nc1ccccc1-c1nnn(CC(=O)N2CCN(c3ccccc3)CC2)n1)c1cccs1` it is 23.1 µM (active).
The entry for `COc1ccc(NS(=O)(=O)c2ccc(N3CCOCC3)c(NC(=O)c3ccccc3Br)c2)cc1` is “inactive”.
Turning to `O=C(C(NS(=O)(=O)c1cccc2nsnc12)c1ccccc1)N1CCN(c2ccccc2)CC1` (centres undefined), the Potency is 16.4 µM (active).
`CCOc1ccccc1NC(=O)CCc1nnc2ccc(NCc3ccco3)nn12`: the Potency result is “inactive”.
The entry for `N#Cc1c(-c2ccccc2)nc(SCc2ccc([N+](=O)[O-])cc2)[nH]c1=O` is “inactive”.
The figure for `Cc1cccc(CSc2nc3c(c(=O)n2C)SCC3)c1` is 14.6 µM (active); for `CCOC(=O)CN(Cc1ccc(OC)c(OC)c1)S(=O)(=O)c1ccc(OC)cc1` it is “inactive”.
The entry for `CN(CC(=O)Nc1ccc(C(N)=O)cc1)S(=O)(=O)c1ccc2c(c1)OCCO2` is “inactive”.
On to `COc1ccc(CCNC(=O)COC(=O)c2cnc(Cl)c(Cl)c2)cc1`, for which the Potency result is “inactive”.
The figure for `COc1ccc(-c2cc(C(=O)N(C)CC(=O)Nc3ccccc3Cl)c3ccccc3n2)cc1OC` is 2.06 µM (active).
`COc1cccc(CNc2ncc(-c3ccccc3)n2C)c1`: the Potency result was “inactive”.
As for `COc1ccc(CCNC(=O)C(=O)Nc2ccc3nc4n(c(=O)c3c2)CCCCC4)cc1OC`, the Potency is 20.6 µM (active).
The entry for `CCN(C(=O)COC(=O)CCC(=O)c1cccs1)C1CCCCC1` is “inactive”; for `O=C(Nc1nnc(COc2ccccc2)s1)Nc1ccccc1F` it is “inactive”.
